Bioassay records (PubChem)
Hits are enriched below; roughly 4% of the tested compounds scored in any of these assays.
BoNT-A LC inh2 – BoNT/A light chain protease inhibitors, primary screen, biochemical, flow cytometry, MLPCN library | Botulinum neurotoxin type A light chain protease (Clostridium botulinum A str. ATCC 3502) | multiplex microsphere protease substrate cleavage | inhibition, % at 10 µM | actives 0.17% (n = 360,000) | AID 588499, 2011
Bead autofluor – counter-screen for toxin protease inhibitors: compound fluorescence. AID 624483. compound autofluorescence counterscreen, microsphere flow cytometry; hits give high values. actives 3.1% (n = 360,000). fluorescence intensity (concentration not given with the values); in the data active = fluorescence intensity above about 16000; inconclusive = no clear call, values can overlap the other calls
Anthrax LF inh2 – Bacillus anthracis LF protease inhibitors, primary screen, biochemical, multiplex microsphere, MLPCN library | Lethal factor (Bacillus anthracis), P15917 | multiplex microsphere protease cleavage assay | inhibition, % at 10 µM | actives 0.12% (n = 360,000)
MazF activator – activators of E. coli MazEF toxin-antitoxin RNase, primary screen, biochemical, fluorescence, uHTS; Endoribonuclease toxin MazF (Escherichia coli (strain K12)), P0AE70; actives 0.32% (n = 350,000); AID 504720, 2011; activation, % at 20 µM; FAM/BHQ RNA-DNA oligo cleavage fluorescence, 5 h; in the data active = activation above about 50%
Target sequence (P0AE70 whole entry, looked up): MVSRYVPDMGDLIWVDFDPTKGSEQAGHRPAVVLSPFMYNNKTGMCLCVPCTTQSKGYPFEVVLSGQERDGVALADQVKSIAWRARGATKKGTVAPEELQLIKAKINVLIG
VHR inh abs – VHR1 phosphatase inhibitors, primary screen, biochemical, absorbance, uHTS; AID 1654, 2009; recombinant VHR phosphatase, pNPP absorbance; actives 0.52% (n = 290,000); inhibition, % at 13.3 µM; in the data active = inhibition above about 50%
Target sequence (P51452 whole entry, looked up): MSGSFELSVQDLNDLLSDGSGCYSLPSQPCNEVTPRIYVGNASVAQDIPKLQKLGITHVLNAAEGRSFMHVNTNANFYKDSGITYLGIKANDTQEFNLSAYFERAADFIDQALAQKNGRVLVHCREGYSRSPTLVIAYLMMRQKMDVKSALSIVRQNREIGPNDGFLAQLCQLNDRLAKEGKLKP
BoNT F protease – BoNT/F light chain protease inhibitors, primary screen, biochemical, flow cytometry, MLPCN library; Multiplex microsphere protease cleavage assay; inhibition, % at 10 µM; Botulinum neurotoxin type F light chain protease (Clostridium botulinum); AID 588497, 2011; actives 0.22% (n = 360,000); in the data active = inhibition above about 35%, passing the limit was not always enough; inconclusive = no clear call, values can overlap the other calls
Each line names hits and unclear results; the compound was inactive in the other large screens. Cut-off read from the data, not from the text of the source, unless noted: active = inhibition above about 30%; inconclusive = no clear call, values can overlap the other calls; inactive = below that.

CCN(CC(=O)NCc1cccs1)C(=O)c1ccc(S(=O)(=O)Nc2ccccc2)cc1	none (no result: VHR inh abs)
CN1CCN(C(=O)c2ccc(-c3cccs3)s2)CC1	BoNT F protease inconclusive
CC1CN(c2nc3c(c(=O)n(C)c(=O)n3C)n2Cc2c(F)cccc2Cl)CC(C)O1 (centres undefined)	Bead autofluor 18917
Cc1cc(C)c2nc3sc(C(=O)N4CCOCC4)c(N)c3cc2c1	none
COc1cccc(-c2cc(C(=O)N3CCN(C(=O)c4ccco4)CC3)[nH]n2)c1	none
CC1CC(=O)c2cnc(Nc3ccccc3)nc2C1 (centres undefined)	Bead autofluor 22489
COC(=O)Cc1c(C)c2ccc(OCC(C)=O)c(C)c2oc1=O	none
COc1ccccc1OCCNC(=O)c1cc(C2CC2)nc2c1cnn2C(C)C	none (no result: VHR inh abs)
COc1cccc(OC)c1C(=O)N1CCN(c2c(Cc3ccccc3)c(C)nc3ncnn23)CC1	Bead autofluor 26771
COc1ccc(NC(=O)Nc2cccc3c2O[C@H](CN(C)S(=O)(=O)c2cccs2)[C@@H](C)CN([C@H](C)CO)C3=O)cc1	none (no result: VHR inh abs)
O=[N+]([O-])c1cc(F)c(N2CCOCC2)cc1N1CCCCC1	Bead autofluor 24982
O=Nc1c(-c2c(O)[nH]c3cc(Br)ccc23)[nH]c2ccccc12	MazF activator 55
COc1ccccc1NC(=O)c1nnn(Cc2ccccc2)c1NC(C)=O	Bead autofluor 24511
Cc1nc(Nc2ccc(O)cc2)c2c3c(sc2n1)CCCC3	none
O=c1c2ccccc2sn1-c1nccs1	BoNT-A LC inh2 101.7
CCn1cc(CN2CCC(n3nccc3NC(=O)c3ccccc3C)CC2)cn1	none
O=C1CCc2cc(S(=O)(=O)N3CCN(c4cccc(Cl)c4)CC3)ccc2N1	Bead autofluor 17938
CCCc1cc(=O)n2[nH]c(C)cc2n1	Bead autofluor 24507
C=C1N(CCCCCC(=O)O)C(=O)OC12CCCCC2	Bead autofluor 22385
Cn1c(SCc2nc3ccccc3c(=O)[nH]2)nc2ccccc21	none
CC(C)c1ccc(NC(=S)NN(c2ccccc2)c2ccccc2)cc1	none
COC(=O)C1=C(C)n2nnnc2NC1c1cc2ccccc2o1 (centres undefined)	BoNT-A LC inh2 inconclusive, Bead autofluor 17991
CCc1ccc(NC(=O)CSc2nnc(-c3ccccn3)n2C)cc1	Bead autofluor 19708
O=C(/C=C/c1ccccc1)NCCC1=CCCCC1	none
Cc1ccc(C(=O)Nc2ccon2)cc1S(=O)(=O)N1CCOCC1	none
O=c1[nH]c(Nc2ccccc2Cl)cc2ccccc12	none (no result: VHR inh abs)
COc1ccc(CN2CCOCC2)cc1OC	none
O=C(CSc1ncn(-c2ccccc2)n1)N1CCc2ccccc21	none
Cc1noc(C)c1COc1ccc(CC(=O)NCCc2ccccc2)cc1	none
O=C(C1COc2ccccc2O1)N1CCN(S(=O)(=O)c2ccccc2)CC1 (centres undefined)	none
COc1ccccc1N1CCN(S(=O)(=O)c2c(C)[nH]c(C)c2C(=O)N2CCCC2)CC1	none
COc1cccc(OCCOc2ccc(/C=C3/SC(=S)NC3=O)cc2)c1	BoNT F protease inconclusive
Cc1ccc(N2C(=O)C(c3c(C)[nH]n(-c4ccccc4)c3=O)(C(F)(F)F)C3=C2CC(C)(C)CC3=O)cc1 (centres undefined)	none
Cc1cc(C)n(C/C=C/Cn2nc(C)cc2C)n1	BoNT-A LC inh2 inconclusive, Bead autofluor 20615
O=c1c2cc(F)ccc2sn1-c1ccccc1	BoNT-A LC inh2 34.9 (no result: VHR inh abs)
O=c1nc2n(c3sc4c(c13)CCCC4)C(CBr)CS2 (centres undefined)	none
CCOC(=O)C1CCCN(C2=NC(=O)/C(=C/c3ccc(N(C)C)cc3)S2)C1 (centres undefined)	VHR inh abs 52.6
O=C1c2[nH]nc(-c3ccccc3O)c2C(c2cccc(Cl)c2)N1CC1CCCO1 (centres undefined)	Bead autofluor 22113
CCc1c(C)c2ccc(OCC(=O)N(C)C)c(C)c2oc1=O	Bead autofluor 21643
CC(CC(=O)NC1CCSC1=O)c1ccccc1 (centres undefined)	none
CCOC(=O)C1CCCN(C(=O)COc2ccccc2O)C1 (centres undefined)	none
COc1ccc(C(=O)C[n+]2cccc(C(N)=O)c2)cc1	none
CCOC(=O)c1cccc(NC(=O)c2cc3sccc3n2C)c1	BoNT-A LC inh2 inconclusive, Bead autofluor 26158
O=C(Nc1ccccc1N1CCOCC1)c1ccccc1[N+](=O)[O-]	Bead autofluor 24174
O=C(NCc1cccnc1)Nc1cccc(NC(=O)NCc2cccnc2)c1	Bead autofluor 27382
CCN1CCC2(CCNC2)C1 (centres undefined)	Bead autofluor 16425
Cc1cc(-c2nn(-c3ccccc3F)cc2CN2CCC(O)CC2)c(C)s1	none
O=C(O)CCN1C(=O)/C(=C\c2ccc(-c3nc4ccccc4s3)o2)SC1=S	BoNT-A LC inh2 47, Anthrax LF inh2 40
CSC(=O)CC(=O)NC(=O)c1ccccc1	Bead autofluor 25369
O=C(NCc1ccccc1)C(C(=O)c1ccc(F)cc1)n1ccccc1=O (centres undefined)	none
N/C(Cc1ccc(Cl)cc1)=N\OC(=O)c1ccccc1	BoNT F protease 41.6
O=C(Cn1nc(-c2ccc(Cl)cc2)c2ccccc2c1=O)NCC1CCCO1 (centres undefined)	none
CCOC(=O)N1CCN(C(=O)C2CCN(S(=O)(=O)c3c(C)cc(C)cc3C)CC2)CC1	Bead autofluor 16613
O=C(Nn1c(O)c(C=C2N=c3ccccc3=N2)sc1=S)c1ccccc1Cl	BoNT-A LC inh2 61, Anthrax LF inh2 65, BoNT F protease 55
CN(C)C=Nc1nonc1-c1ccccc1	none
O=C1N(Cc2ccc(F)cc2Cl)c2ccccc2C12OCCCO2	Bead autofluor 19128
COc1cc(S(=O)(=O)Nc2c(C)cc(C)cc2C)ccc1Cl	Bead autofluor 17705
CN(C(=O)COc1ccc(Cl)cc1Cl)c1nnc(C23CC4CC(CC(C4)C2)C3)s1	none
O=C(NC(=S)Nc1cccc2[nH]ncc12)c1ccccc1	none
COC(=O)c1c(NC(=O)C2CC=CCC2C(=O)O)sc(C(N)=O)c1C (centres undefined)	none
CCc1cccc(C)c1NC(=O)c1cc(C)oc1C	Bead autofluor 22641
O=C(NCc1cccnc1)C1CCN(S(=O)(=O)c2cccnc2)CC1	none
CCn1nnnc1-c1ccc(OC)c(S(=O)(=O)Nc2ccccc2OC)c1	none (no result: VHR inh abs)
CCCNC(=S)NCCN1CCCCC1	none
O=C(CSc1nnc2scc(-c3ccc(Cl)cc3)n12)NCc1ccco1	Bead autofluor 25480
